Source: PubChem BioAssay AID1159580 (chemical genetic matrix, 2015)
Several values for one entry are separate records, joined by “and”; a condition that tells them apart may be missing. Identical values can stand only once. In all, about 5,500 compounds went through this assay and about 2,000 (36%) were called active. About 18% were inconclusive and are not listed. No stated cut-off is given here; in the data, active means normalized growth mostly below about 0.91 (no sharp cut-off); inconclusive means no clear call, values can overlap the other calls; inactive means mostly above about 0.92. This is one part of the list.

Test: chemical genetic growth profiling, strain panel (AID 1159580);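 further: tested at 20 µM; growth read once vehicle control cultures reached saturation at 30 °C; 1 = growth at the plate median or of vehicle wells; lower values mean less growth of the strain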
Details: S. cerevisiae deletion strains, growth OD

Measured: normalized growth

NS(=O)(=O)c1cc2c(cc1Cl)NC=NS2(=O)=O
inactive: locus YAL013W, strain DEP1, hits give low values 1 | locus YAL021C, strain ccr4, hits give low values 0.984 | locus YAL026C, strain drs2, hits give low values 1.01 | locus YAL030W, strain snc1, hits give low values 1 | locus YAL040C, strain CLN3, hits give low values 1 | locus YBL061C, strain skt5, hits give low values 1 | locus YBR009C, strain hhf1, hits give low values 0.983 | locus YBR021W, strain FUR4, hits give low values 1 | locus YBR023C, strain chs3, hits give low values 1 | locus YBR171W, strain sec66, hits give low values 1 | locus YBR229C, strain ROT2, hits give low values 1 | locus YBR231C, strain swc5, hits give low values 0.973 | locus YBR279W, strain paf1, hits give low values 0.997 | locus YCL011C, strain gbp2, hits give low values 1 | locus YCL016C, strain dcc1, hits give low values 0.999 | locus YCL029C, strain bik1, hits give low values 0.997 | locus YCL061C, strain MRC1 (second series), hits give low values 1 | locus YCL061C, strain MRC1, hits give low values 1.01 | locus YCL069W, strain vba3, hits give low values 1.01 | locus YCR088W, strain abp1, hits give low values 0.995 | locus YDL005C, strain med2, hits give low values 0.997 | locus YDL035C, strain GPR1, hits give low values 1.02 | locus YDL040C, strain nat1, hits give low values 1 | locus YDL074C, strain BRE1, hits give low values 1.01 | locus YDL101C, strain DUN1, hits give low values 1.01 | locus YDL134C, strain PPH21, hits give low values 1 | locus YDL185W, strain tfp1, hits give low values 0.974 | locus YDL192W, strain arf1, hits give low values 1 | locus YDR001C, strain nth1, hits give low values 1.03 | locus YDR069C, strain doa4, hits give low values 1 | locus YDR101C, strain arx1, hits give low values 0.996 | locus YDR137W, strain rgp1, hits give low values 0.999 | locus YDR150W, strain NUM1, hits give low values 1.01 | locus YDR159W, strain sac3, hits give low values 1 | locus YDR162C, strain NBP2, hits give low values 1.02 | locus YDR195W, strain ref2 0.93 | locus YDR297W, strain sur2, hits give low values 1 | locus YDR318W, strain mcm21, hits give low values 1 | locus YDR334W, strain swr1, hits give low values 1 | locus YDR335W, strain msn5, hits give low values 1.02 | locus YDR388W, hits give low values 0.997 | locus YDR392W, strain spt3, hits give low values 1 | locus YDR502C, strain sam2, hits give low values 1.01 | locus YEL003W, strain gim4, hits give low values 0.99 | locus YEL037C, strain rad23, hits give low values 0.999 | locus YEL061C, strain CIN8 (second series), hits give low values 1.02 | locus YEL061C, strain CIN8, hits give low values 1 | locus YER002W, strain NOP16, hits give low values 0.975 | locus YER015W, strain faa2, hits give low values 1.01 | locus YER016W, strain bim1, hits give low values 1.01 | locus YER110C, hits give low values 0.986 | locus YER111C, strain swi4, hits give low values 0.99 | locus YER155C, strain BEM2 (second series), hits give low values 0.963 | locus YER155C, strain BEM2, hits give low values 1 | locus YER167W, strain BCK2, hits give low values 1.03 | locus YFR010W, strain ubp6, hits give low values 1.02 | locus YGL078C, strain dbp3, hits give low values 1 | locus YGL086W, strain mad1, hits give low values 1 | locus YGL167C, strain pmr1, hits give low values 0.993 | locus YGL173C, strain kem1, hits give low values 0.989 | locus YGL227W, strain vid30, hits give low values 0.988 | locus YGL240W, strain doc1, hits give low values 0.988 | locus YGL248W, strain PDE1, hits give low values 1.01 | locus YGL253W, strain hxk2, hits give low values 1.03 | locus YGR078C, strain PAC10, hits give low values 1.01 | locus YGR135W, strain pre9, hits give low values 0.998 | locus YGR229C, strain SMI1, hits give low values 1.02 | locus YGR252W, strain gcn5, hits give low values 1.02 | locus YHR013C, strain ard1, hits give low values 0.966 | locus YHR027C, strain rpn1, hits give low values 1 | locus YHR030C, strain SLT2, hits give low values 1.01 and 0.954 | locus YHR079C, strain IRE1 (second series), hits give low values 1 | locus YHR079C, strain IRE1, hits give low values 0.965 | locus YHR094C, strain hxt1, hits give low values 0.995 | locus YHR129C, strain ARP1, hits give low values 1 | locus YHR142W, strain chs7, hits give low values 1.02 | locus YHR200W, strain rpn10, hits give low values 0.993 | locus YIL066C, strain RNR3, hits give low values 1.02 | locus YIL073C, strain SPO22, hits give low values 1.03 | locus YIL125W, strain kgd1, hits give low values 1 | locus YIR030C, strain dcg1, hits give low values 0.99 | locus YJL092W, strain hpr5, hits give low values 1.01 | locus YJL095W, strain BCK1 (second series), hits give low values 1 | locus YJL095W, strain BCK1, hits give low values 1.02 and 0.975 | locus YJL115W, strain asf1, hits give low values 1.01 | locus YJL129C, strain trk1, hits give low values 1.02 | locus YJL134W, strain LCB3, hits give low values 1 | locus YJL154C, strain vps35, hits give low values 0.989 | locus YJL164C, strain tpk1, hits give low values 1 | locus YJL166W, strain qcr8, hits give low values 0.985 | locus YJL168C, strain set2, hits give low values 0.995 | locus YJL187C, strain SWE1 (second series), hits give low values 1.03 | locus YJL187C, strain SWE1, hits give low values 1.01 | locus YJR043C, strain POL32, hits give low values 0.996 | locus YJR066W, strain TOR1, hits give low values 0.973
